Screening data as filed in PubChem BioAssay.
TDP1 cell CPT = DT40-hTDP1 cell growth loss with CPT; chicken DT40 Tdp1-/-;hTDP1 cells + 20 nM CPT, ATP luminescence, 48 h; Potency, µM (top dose mostly 46.2 µM), actives largely listed as inhibitors; 420,000 tested, 12% active; AID 686979; further: nearly all actives have a fitted effect of over 55% in size
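Cell growth measured by CellTiter-Glo luminescence after a minimum 48 h, 37 C compound exposure with 20 nM CPT in Tdp1-knockout DT40 cells stably expressing hTDP1, seeded 400/well; qHTS titration format.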
ELG1 repair inh = blocks ELG1-dependent DNA repair in HEK293T cells; HEK293T ELG1-luciferase reporter, luminescence, 16 h; DNA damage induced by 5-fluorouridine; Potency, µM (titrated, usually from 46.1 µM), most hits filed as inhibitors; 330,000 tested, 2.3% active; AID 504467; further: nearly all actives have a fitted effect of over 55% in size
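Quantitative HTS, concentration-response format. 2,000 cells/well co-treated with 5-fluorouridine and compound, 16 hr in 5% CO2 at 37 °C; ONE-Glo luminescence read after 30 min.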
HT1080 IDH1KD tx = kills HT-1080 cells with IDH1 knockdown; HT-1080 IDH1 knockdown viability, ATP luminescence, 48 h; Potency, µM (series often up to 46.1 µM), most hits filed as cytotoxic; 360,000 tested, 2% active
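Assay cells: HT-1080 with IDH1 knockdown, 750 per well, RPMI/5% FBS. Exposure: 48 h at 37 °C following 2 h pre-incubation. Read: CellTiter-Glo luminescence; fitted concentration-response, curve class assigned.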
TDP1 cell noCPT = qHTS for Inhibitors of human tyrosyl-DNA phosphodiesterase 1 (TDP1): qHTS in cells in absence of CPT; DT40 Tdp1-/- hTDP1 cells, no CPT, ATP luminescence, 48 h; Potency, µM (titrated, usually from 46.2 µM), most hits filed as inhibitors; 420,000 tested, 15% active; AID 686978, 2013; further: nearly all actives have a fitted effect of over 55% in size
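Stably hTDP1-transfected Tdp1-null chicken DT40 cells were treated with library compounds minus camptothecin and grown for at least 48 hr at 37 °C, after which cellular ATP was quantified by luminescence.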
IL1B secr inh = inflammasome signaling inhibition, IL-1 beta readout. THP-1 LPS/ATP IL-1B secretion, AlphaLISA, 16 h; active compounds read low. activity change, % at 57.5 µM. 360,000 tested, 4.7% active. AID 743279; in the data active means activity change below about -50%; inconclusive means mostly about -30% to -49%
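Secreted IL-1B measured by AlphaLISA bead assay after 16 h compound exposure of THP-1 cells; compounds (final up to 57.5 uM) added 1 h before LPS (250 ng/mL) and ATP (1.25 mM) stimulation; lower signal means less secretion.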
HT1080NT lethal = kills 2HG-producing HT-1080-NT fibrosarcoma cells; 360,000 tested, 1.6% active; AID 686970; Potency, µM (titrated, usually from 46.1 µM), most hits filed as cytotoxic; HT-1080-NT fibrosarcoma viability, CellTiter-Glo ATP luminescence, 48 h;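 further: NT is the 2HG producing partner of a matched IDH1 knockdown line; nearly all actives have a fitted effect of over 55% in size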
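Fibrosarcoma NT cells, 750 per well in 5% FBS RPMI, were exposed to compound for 48 hours. Viability: CellTiter-Glo luminescence.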
A number is an active result; . = inactive; ? = inconclusive; / = not tested or not shown; [ ] = remark or other dose. Most compounds without a hit are left out; they make up all but 19% or so of the library. Unless noted, the call rests on the fitted dose curve; in most records, active means well fitted curve in the direction sought with a large enough effect; inconclusive means small, poorly fitted or top-dose-only effect, or another doubt; inactive means no such curve, though single readings can be large; an effect the other way counts as inactive or inconclusive.

SMILES	TDP1 cell CPT	ELG1 repair inh	HT1080 IDH1KD tx	TDP1 cell noCPT	IL1B secr inh	HT1080NT lethal
Cc1cc(C(F)F)n2ncc(C(=O)NCCc3ccccc3Cl)c2n1	?	.	.	.	?	.
Cc1ccc(C(=O)c2ccccc2C(=O)OCC(=O)Nc2ccc(SC(F)F)cc2)cc1	?	?	?	18µM	.	.
CCCCNc1nc2c(c(=O)n(C)c(=O)n2C)n1CC(O)COc1ccccc1C (stereo not given)	21µM	/	/	18µM	/	/
CCCCc1ccc(NC(=O)N[C@H](C(=O)O)C(C)CC)cc1 (stereo not given in full)	?	.	.	10µM	.	.
COc1cc(NC(=O)CCCN2C(=O)CCn3nc(-c4cn(C)c5ccccc45)cc32)cc(OC)c1	?	/	/	18µM	/	/
CCCCCc1c(-c2cccc(F)c2)ncn1CCc1ccccc1OC	23.1µM	/	?	18.4µM	.	?
Nc1c(N=Nc2ccc([N+](=O)[O-])cc2)c(S(=O)(=O)O)cc2cc(S(=O)(=O)O)c(/C=C/c3ccccc3)c(O)c12	10µM	/	/	14.1µM	/	/
CCCOC(=O)CSc1nc(N)c(C#N)c(-c2ccco2)c1C#N	.	/	.	.	-88	.
CN(C)c1ccc(C2C=C(c3ccccc3)Nc3nnnn32)cc1 (stereo not given)	?	/	/	18µM	/	/
CCN1CCN(c2nc3c(c(=O)[nH]c(=O)n3C)n2CCCc2ccccc2)CC1	.	.	.	.	.	.
CC(C)c1ccccc1NC(=O)Cn1c(/C=C/c2ccccc2)nc2ccccc21	18µM	?	.	?	.	?
CCOc1ccc(Nc2nc(N)nc(CN3CCN(c4ccccc4F)CC3)n2)cc1	.	16.4µM	.	18.4µM	.	.
CC(=O)Oc1cccc(/C=C2\C=C(c3ccc(C)cc3)OC2=O)c1	18µM	.	.	?	.	.
COc1ccc(S(=O)(=O)N2CCOCC2)cc1NC(=O)c1ccc(SC)cc1OC	?	/	.	?	?	.
COc1cccc(Nc2nnc(SCC(=O)Nc3sccc3C(N)=O)s2)c1	13µM	14.6µM	.	8.2µM	.	?
COC(=O)c1cc(CNC(=O)c2cccc(N(C)C)c2)cc(NC(=O)c2ccccc2Cl)c1	.[9.04 µM]	/	/	.	/	/
C=Cc1ccccc1	.	/	/	.	/	/
CCN(CC)S(=O)(=O)c1ccc(N2CCCC2)c(NC(=O)C2CCCCC2)c1	?	.	.	.	.	.
COc1cccc(NC(C(=O)Nc2cccc(C(C)=O)c2)c2ccccc2)c1 (stereo not given)	.	.	.	?	.	.
CCN(CC(=O)Nc1c(F)cccc1F)C(=O)c1cc(-c2cccs2)nn1-c1ccccc1	?	?	.	18.4µM	.	.
CC(OC(=O)c1ccncc1)C(=O)Nc1cccc([N+](=O)[O-])c1 (stereo not given)	.	.	.	.	.	.
COc1cc(/C=C2\SC(=S)N(NC(=O)c3cccnc3)C2=O)ccc1O	.	?	.	.	.	.
O=C(C[n+]1ccccc1)c1cccc([N+](=O)[O-])c1	.	/	/	.	/	/
C[C@H]1CN([C@@H](C)CO)S(=O)(=O)c2ccc(Br)cc2O[C@H]1CN(C)C(=O)c1cccnc1	.	/	.	.	.	.
COc1ccc(OC(=O)c2cccc([N+](=O)[O-])c2)c(C(=O)/C=C/c2cccs2)c1	?	?	?	?	-53	?
SMILES	TDP1 cell CPT	ELG1 repair inh	HT1080 IDH1KD tx	TDP1 cell noCPT	IL1B secr inh	HT1080NT lethal
O=C(O)c1ccc(CN2C[C@@H](CO)O[C@@H](n3cnc4c(NCc5ccc(F)cc5)ncnc43)C2)cc1	.	/	?	.	.	.
Cc1[nH]n(C(N)=S)c(=O)c1N=Nc1cc(-c2ccc(Br)cc2)[nH]n1	3.3µM	?	.	2.9µM	.	.
COc1ccccc1NC(=O)c1cc2ccc3cccnc3c2[nH]1	3.7µM	/	/	26µM	/	/
COc1cccc(CCNC(=O)c2c(O)nc3cc(C)ccn3c2=O)c1	.	/	/	.	/	/
COc1cccc(C(C)(O)c2nc(-c3ccc(OC)nc3)cs2)c1 (stereo not given)	?	/	?	?	.	?
COC(=O)N1C(=O)[C@@](c2ccccc2)(C2CCCC2)N1C(=O)OC	15µM	.	.	16µM	-106	?
